About 83,000 compounds went through this panel and 20% of them were active in at least one assay; those are over-represented in the sample as a whole.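 The endpoint reported here, percent growth, reads 100 for growth as untreated, 0 for no net growth and -100 for all cells dead.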 Values without a mark were called inactive. Calls of active or inactive are those of the source. The calls were made as follows: active = growth percent below 10; inactive = the rest.

This note sets out measurements from PubChem BioAssay (NCI).

For the assay, the system named is MDA-MB-468 breast. Description: NCI-60 one-dose screen, 48 h (100 = growth as untreated, 0 = no growth, -100 = all killed). As to conditions: 10 µM unless noted.
In the case of `CCS(=O)(=O)Nc1ccc(C(=O)CC2(O)C(=O)Nc3ccccc32)cc1` (stereo not given), the growth is 95.4%.
Consider `CC(C)C(=O)Nc1ncc(C(=O)NCCN(Cc2ccccc2)C(=O)c2ccc(S(=O)(=O)Nc3ccccc3)cc2)s1`, for which the growth was 80.3%.
Then `O=c1c(-c2nc3ccccc3[nH]2)cc2ccccc2n1Cc1cn(Cc2ccccc2Cl)nn1`, with 14.1%; and `O=C1/C(=C/N2N=C(c3ccc4ccccc4c3)CC2c2ccccc2O)SC(=S)N1c1cccnc1` (stereo not given), with 7.52% (active).
For the compound `C#CCOc1ccc2nc(CCl)c(Cl)c(Nc3cccc(C(F)(F)F)c3)c2c1`, the growth was 10.3%.
The same measure for `COc1ccc2c(c1)oc1c(C)c3c(c(C)c12)C(=O)N(CCOS(C)(=O)=O)C3=O`: 127%; for `COc1cc(N=C2C(=O)N(Cc3ccccc3)c3ccccc32)cc(OC)c1OC`: 103%.
For `O=C1/C(=C\C(Cl)=C/c2ccc([N+](=O)[O-])cc2)SC(=S)N1CCc1ccc(O)cc1`, the growth is -84.7% (active).
As for `C=C(C)[C@@H]1CC[C@]2(C(=O)N3CCN(C)CC3)CC[C@]3(C)[C@H](CC[C@@H]4[C@@]5(C)CC[C@H](OP(=O)(OCC)OCC)C(C)(C)[C@@H]5CC[C@]43C)[C@@H]12`, the growth was 76.2%.
The same measure for `C#CCOc1cccc(Nc2ncnc3cc(NC(=O)C=C)ccc23)c1`: -24.9% (active); for `N=C(N)c1ccc(S(N)(=O)=O)cc1`: 96.8%; for `COc1cc(-c2nc3ccc(C)cc3[nH]2)ccc1OCC(=O)N=Nc1c(O)[nH]c2ccc(Cl)cc12`: -48.7% (active).
As for `O=C(/C=C/c1ccc(Cl)cc1)c1ccc(Nc2nc(NCCO)nc(N3CCOCC3)n2)cc1`, the growth was 69.4%.
The same measure for `COc1cccc(Nc2ccnc3[nH]c4ccc([N+](=O)[O-])cc4c23)c1`: 23.1%.
The same measure for `Cc1ncc(CO)c(C(=O)O)c1O`: 108%.
Then `CCN(CC)Cc1cc(Nc2nc(NC3CCC(N(C)C)CC3)c3ccccc3n2)ccc1OC` (stereo not given), with -15.1% (active); and `CC(C)CCSc1nc(NNC(N)=O)c(C#N)c(-c2ccccc2)n1`, with 108%.
With `COc1cc(/C=N/NC(=O)c2cnn3c2NC(c2ccccc2)C3)ccc1OC1CCCC1` (stereo not given), the growth is 23.3%.
For `Fc1cccc(F)c1C#Cc1ccc2cccnc2c1`, the growth was 36.5%.
The same measure for `Cc1cn(-c2cc(NC(=O)c3ccc(C)c(Nc4nccc(-c5cnccn5)n4)c3)cc(C(F)(F)F)c2)cn1`: 103%; for `Cc1nc2ncccc2nc1Nc1ccc(S(=O)(=O)Nc2ccccn2)cc1`: 109%.
Then `Cc1[nH]c(C(=O)Nc2nc3ccc(NC(=O)CCN)cc3s2)c(Cl)c1Cl`, with 69.4%; and `c1ccc(-c2nc(N3CCNCC3)c3nc(-c4ccccc4)oc3n2)cc1`, with -37.2% (active); and `NCCNc1ccc([N+](=O)[O-])cc1`, with 110%.
Regarding `COc1c(N2CC3CCCN(C(C)=O)C3C2)c(F)cc2c(=O)c(C(=O)N[C@H]3C(O)[C@@H](O)C(CO)O[C@H]3O)cn(C3CC3)c12` (stereo not given in full), the growth was 98%.
Then `CCSc1nc2scc(C)c2c(=O)[nH]1`, with 110%; and `COc1ccc(-c2nnc(SCC(=O)N3CCN(c4cc5c(cc4F)c(=O)c(C(=O)O)cn5C4CC4)CC3)o2)cc1OC`, with 96.4%.
In the case of `O=C(Nc1ccc(Cl)cc1Cl)Nc1ccc(-c2cccnc2)cc1N1CCC(CO)CC1`, the growth was 23%.
Then `Nc1ccc2[nH]c(-c3ccccc3)cc(=O)c2c1`, with 51%; and `CC(=O)N1N=C(c2cccc(Nc3ccncc3)c2)CC1c1ccc2c(c1)OCO2` (stereo not given), with 85.5%.
`COc1ccc(C(=O)n2nc(/C=C/c3ccc(O)c(OC)c3)cc2/C=C/c2ccc(O)c(OC)c2)cc1`: the growth was -8.43% (active).
Take `N#C/C(=C1C=C/C(=N/O)C(Cl)=C/1)c1ccc(Cl)cc1`: the growth was -8.37% (active).
Then `CC(C)CCC(=O)[C@@H](C)[C@H]1[C@@H](OC2OCC(O)C(O)C2NS(C)(=O)=O)C[C@H]2[C@@H]3CC=C4C[C@@H](O)CC[C@]4(C)[C@H]3CC[C@]12C` (stereo not given in full), with 43.8%.
The same measure for `O=C1O[C@H]([C@H](O)CO)C(O)=C1O`: 90%.
As for `CC1(C)CCC[C@]23C(=O)O[C@](O)(C(=O)C4=C[C@@](C)(/C=C/CCCc5ccc6ccc7cccc8ccc5c6c78)CC[C@@]42O)[C@@H]13`, the growth is -70% (active).
With `Cc1cc(C(C)(C)c2cc(C)c(O)c(CN(C)C)c2)cc(CN(C)C)c1O`, the growth is 67.7%.
Regarding `O=C1C=CC(=O)N1Cc1ccco1`, the growth is 65.4%.
The same measure for `COc1cc(-c2c3c(nc4c2c(C)nn4-c2ccccc2)-c2ccccc2C(=O)C3=O)cc(OC)c1OC`: 88.9%; for `CC1(C)COC(=S)N1`: 99.5%.
As for `Cc1ccc(S(=O)(=O)c2nc(-c3ccccc3)oc2S(C)(=O)=O)cc1`, the growth was -59.3% (active).
